Several values for one entry are separate records, joined by “and”; a condition that tells them apart may be missing. Equal values may be shown once. This is part of a sample that, as a whole, favours compounds with a hit. Of some 83,000 tested, about 20% had one in any assay.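 Cell lines were cultured in 96-well plates, exposed to a single compound concentration, and assessed for percent growth 48 hours later.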 Activity calls are given as the source filed them. The calls were made as follows: active = growth percent below 10; inactive = the rest.
Experiments:
Test in all cases: NCI-60 one-dose screen, 48 h (100 = growth as untreated, 0 = no growth, -100 = all killed)
SR leukemia = system: SR leukemia
RPMI-8226 leukemia = system: RPMI-8226 leukemia
OVCAR-8 ovarian = system: OVCAR-8 ovarian
OVCAR-5 ovarian = system: OVCAR-5 ovarian
OVCAR-4 ovarian = system: OVCAR-4 ovarian
SK-OV-3 ovarian = system: SK-OV-3 ovarian
IGROV1 ovarian = system: IGROV1 ovarian
OVCAR-3 ovarian = system: OVCAR-3 ovarian
HS 578T breast = system: HS 578T breast
NCI/ADR-RES ovarian = system: NCI/ADR-RES ovarian

Measured: growth

COc1ccc(C(c2cc(OC)c(OC)c(OC)c2)n2ccnc2)cc1O (stereo not given)
inactive: RPMI-8226 leukemia; 10 µM unless noted 18.9% | OVCAR-8 ovarian; 10 µM unless noted 10.3% | OVCAR-5 ovarian; 10 µM unless noted 71.1% | OVCAR-4 ovarian; 10 µM unless noted 73.6% | SK-OV-3 ovarian; 10 µM unless noted 21.8% | IGROV1 ovarian; 10 µM unless noted 36.4% | HS 578T breast; 10 µM unless noted 29.1% | NCI/ADR-RES ovarian; 10 µM unless noted 12.1%
active: SR leukemia; 10 µM unless noted 8.48% | OVCAR-3 ovarian; 10 µM unless noted -9.52%

CC/C(=C(/c1ccc(Cl)cc1)c1ccc(OCCN2CCOCC2)cc1)c1ccccc1
inactive: SR leukemia; 10 µM unless noted 85.1% | RPMI-8226 leukemia; 10 µM unless noted 80.3% | OVCAR-8 ovarian; 10 µM unless noted 91.6% | OVCAR-5 ovarian; 10 µM unless noted 100% | OVCAR-4 ovarian; 10 µM unless noted 100% | SK-OV-3 ovarian; 10 µM unless noted 116% | IGROV1 ovarian; 10 µM unless noted 108% | OVCAR-3 ovarian; 10 µM unless noted 96% | HS 578T breast; 10 µM unless noted 99.2% | NCI/ADR-RES ovarian; 10 µM unless noted 103%

CCOc1nc(-c2ccccc2)cc2c(O)c(C(=O)N/N=C/c3ccc(N(C)C)cc3)[nH]c(=O)c12
inactive: SR leukemia; 10 µM unless noted 101% | RPMI-8226 leukemia; 10 µM unless noted 102% | OVCAR-8 ovarian; 10 µM unless noted 115% | OVCAR-5 ovarian; 10 µM unless noted 115% | OVCAR-4 ovarian; 10 µM unless noted 148% | SK-OV-3 ovarian; 10 µM unless noted 197% | IGROV1 ovarian; 10 µM unless noted 15.7% | OVCAR-3 ovarian; 10 µM unless noted 111% | HS 578T breast; 10 µM unless noted 94.1% | NCI/ADR-RES ovarian; 10 µM unless noted 105%

COc1ccc(C(=O)/C=C/c2ccc(OCc3ccc(Cl)cc3)cc2)cc1OC
active: OVCAR-8 ovarian; 100 µM -8.35% | OVCAR-4 ovarian; 100 µM -4.25% | SK-OV-3 ovarian; 100 µM 7.5% | IGROV1 ovarian; 100 µM 4.98% | OVCAR-3 ovarian; 100 µM -45.2% | HS 578T breast; 100 µM -1.6% | NCI/ADR-RES ovarian; 100 µM 0.0169%
inactive: SR leukemia; 10 µM 78.2% | SR leukemia; 100 µM 43.8% | RPMI-8226 leukemia; 10 µM 88.5% | RPMI-8226 leukemia; 100 µM 55.8% | OVCAR-8 ovarian; 10 µM 92% | OVCAR-5 ovarian; 10 µM 103% | OVCAR-5 ovarian; 100 µM 135% | OVCAR-4 ovarian; 10 µM 86% | SK-OV-3 ovarian; 10 µM 120% | IGROV1 ovarian; 10 µM 105% | OVCAR-3 ovarian; 10 µM 104% | HS 578T breast; 10 µM 93.5% | NCI/ADR-RES ovarian; 10 µM 91.5%

CC(=O)/C=C/c1ccc(OCc2ccc(Cl)cc2)cc1
inactive: SR leukemia; 10 µM 98% | SR leukemia; 100 µM 30% | RPMI-8226 leukemia; 10 µM 87.9% | RPMI-8226 leukemia; 100 µM 24.2% | OVCAR-8 ovarian; 10 µM 90.1% | OVCAR-8 ovarian; 100 µM 34.4% | OVCAR-5 ovarian; 10 µM 109% | OVCAR-5 ovarian; 100 µM 75% | OVCAR-4 ovarian; 10 µM 101% | OVCAR-4 ovarian; 100 µM 43.4% | SK-OV-3 ovarian; 10 µM 110% | SK-OV-3 ovarian; 100 µM 38.8% | IGROV1 ovarian; 10 µM 106% | IGROV1 ovarian; 100 µM 61.4% | OVCAR-3 ovarian; 10 µM 102% | OVCAR-3 ovarian; 100 µM 50.7% | HS 578T breast; 10 µM 97.3% | HS 578T breast; 100 µM 51.9% | NCI/ADR-RES ovarian; 10 µM 96.5% | NCI/ADR-RES ovarian; 100 µM 18%

Cn1c(=O)c2c(nc(Nc3cc(=O)[nH]c(=O)[nH]3)n2Cc2ccccc2)n(C)c1=O
active: OVCAR-8 ovarian; 10 µM unless noted 7.39% | OVCAR-3 ovarian; 10 µM unless noted 0.369% | HS 578T breast; 10 µM unless noted -16.6%
inactive: SR leukemia; 10 µM unless noted 90.7% | RPMI-8226 leukemia; 10 µM unless noted 87.9% | OVCAR-5 ovarian; 10 µM unless noted 96.9% | OVCAR-4 ovarian; 10 µM unless noted 52.4% | SK-OV-3 ovarian; 10 µM unless noted 24.6% | IGROV1 ovarian; 10 µM unless noted 89.4% | NCI/ADR-RES ovarian; 10 µM unless noted 99.7%

Cc1nonc1-c1ccc2c(c1)OCO2
inactive: SR leukemia; 10 µM unless noted 104% | RPMI-8226 leukemia; 10 µM unless noted 94.1% and 91.7% | OVCAR-8 ovarian; 10 µM unless noted 98.2% and 96.7% | OVCAR-5 ovarian; 10 µM unless noted 111% and 121% | OVCAR-4 ovarian; 10 µM unless noted 108% and 97.2% | SK-OV-3 ovarian; 10 µM unless noted 97.3% and 107% | IGROV1 ovarian; 10 µM unless noted 108% and 116% | OVCAR-3 ovarian; 10 µM unless noted 101% and 105% | HS 578T breast; 10 µM unless noted 107% and 145% | NCI/ADR-RES ovarian; 10 µM unless noted 97.7%

COc1cc2nc3cc([N+](=O)[O-])ccc3c(NCCNCC(C)(C)O)c2cc1OC
active: SR leukemia; 10 µM unless noted -12.2% | RPMI-8226 leukemia; 10 µM unless noted -8.62% | OVCAR-8 ovarian; 10 µM unless noted -3.94% | OVCAR-5 ovarian; 10 µM unless noted 8.33% | OVCAR-4 ovarian; 10 µM unless noted -31.8% | IGROV1 ovarian; 10 µM unless noted -15.9% | OVCAR-3 ovarian; 10 µM unless noted -31.2% | HS 578T breast; 10 µM unless noted -2.1%
inactive: SK-OV-3 ovarian; 10 µM unless noted 17.8% | NCI/ADR-RES ovarian; 10 µM unless noted 55%

CC(=NCc1ccccc1)c1ccc(O)cc1O
inactive: SR leukemia; 10 µM unless noted 93.5% | RPMI-8226 leukemia; 10 µM unless noted 96.6% | OVCAR-8 ovarian; 10 µM unless noted 103% | OVCAR-5 ovarian; 10 µM unless noted 104% | OVCAR-4 ovarian; 10 µM unless noted 101% | SK-OV-3 ovarian; 10 µM unless noted 103% | IGROV1 ovarian; 10 µM unless noted 105% | OVCAR-3 ovarian; 10 µM unless noted 103% | HS 578T breast; 10 µM unless noted 112% | NCI/ADR-RES ovarian; 10 µM unless noted 98.4%

CC[C@@H]1NC(=O)[C@H]([C@H](O)[C@H](C)C/C=C/c2ccc(CN3C(=O)C(C)=C(C)C3=O)cc2)N(C)C(=O)[C@H](C(C)C)N(C)C(=O)[C@H](CC(C)C)N(C)C(=O)[C@H](CC(C)C)N(C)C(=O)[C@@H](C)NC(=O)[C@H](C)NC(=O)[C@H](CC(C)C)N(C)C(=O)[C@H](C(C)C)NC(=O)[C@H](CC(C)C)N(C)C(=O)CN(C)C1=O
inactive: SR leukemia; 10 µM unless noted 46.9% | RPMI-8226 leukemia; 10 µM unless noted 53.3% | OVCAR-8 ovarian; 10 µM unless noted 78.5% | OVCAR-5 ovarian; 10 µM unless noted 75.9% | OVCAR-4 ovarian; 10 µM unless noted 74.4% | SK-OV-3 ovarian; 10 µM unless noted 83.4% | IGROV1 ovarian; 10 µM unless noted 68.6% | OVCAR-3 ovarian; 10 µM unless noted 76.7% | HS 578T breast; 10 µM unless noted 83.9% | NCI/ADR-RES ovarian; 10 µM unless noted 76.5%

Nc1nc(N)c2c(n1)NC(c1cccc(Nc3ccnc4cc(C(F)(F)F)ccc34)c1)CC(c1ccc(F)cc1)=N2 (stereo not given)
active: SR leukemia; 10 µM unless noted -7.72% | RPMI-8226 leukemia; 10 µM unless noted 3.03%
inactive: OVCAR-8 ovarian; 10 µM unless noted 63.1% | OVCAR-5 ovarian; 10 µM unless noted 108% | OVCAR-4 ovarian; 10 µM unless noted 57.9% | SK-OV-3 ovarian; 10 µM unless noted 63.1% | IGROV1 ovarian; 10 µM unless noted 50.5% | OVCAR-3 ovarian; 10 µM unless noted 26.4% | HS 578T breast; 10 µM unless noted 42.1% | NCI/ADR-RES ovarian; 10 µM unless noted 70.7%

— PubChem BioAssay (NCI)
